Source: ChEMBL document CHEMBL1201862, “PubChem BioAssay data set” (2004)
The campaign covered roughly 400,000 compounds. About 2,100 (0.53%) were called active. Roughly 14% stayed inconclusive and do not appear here. How the calls were made is not given here. Only a selection was taken, and actives are over-represented in it overall.

Target: Ataxin-2 (Homo sapiens) (UniProt Q99700)
Assay: qHTS for Inhibitors of ATXN expression.
Type: functional

Sequence of Ataxin-2 (Homo sapiens) (Q99700 whole entry): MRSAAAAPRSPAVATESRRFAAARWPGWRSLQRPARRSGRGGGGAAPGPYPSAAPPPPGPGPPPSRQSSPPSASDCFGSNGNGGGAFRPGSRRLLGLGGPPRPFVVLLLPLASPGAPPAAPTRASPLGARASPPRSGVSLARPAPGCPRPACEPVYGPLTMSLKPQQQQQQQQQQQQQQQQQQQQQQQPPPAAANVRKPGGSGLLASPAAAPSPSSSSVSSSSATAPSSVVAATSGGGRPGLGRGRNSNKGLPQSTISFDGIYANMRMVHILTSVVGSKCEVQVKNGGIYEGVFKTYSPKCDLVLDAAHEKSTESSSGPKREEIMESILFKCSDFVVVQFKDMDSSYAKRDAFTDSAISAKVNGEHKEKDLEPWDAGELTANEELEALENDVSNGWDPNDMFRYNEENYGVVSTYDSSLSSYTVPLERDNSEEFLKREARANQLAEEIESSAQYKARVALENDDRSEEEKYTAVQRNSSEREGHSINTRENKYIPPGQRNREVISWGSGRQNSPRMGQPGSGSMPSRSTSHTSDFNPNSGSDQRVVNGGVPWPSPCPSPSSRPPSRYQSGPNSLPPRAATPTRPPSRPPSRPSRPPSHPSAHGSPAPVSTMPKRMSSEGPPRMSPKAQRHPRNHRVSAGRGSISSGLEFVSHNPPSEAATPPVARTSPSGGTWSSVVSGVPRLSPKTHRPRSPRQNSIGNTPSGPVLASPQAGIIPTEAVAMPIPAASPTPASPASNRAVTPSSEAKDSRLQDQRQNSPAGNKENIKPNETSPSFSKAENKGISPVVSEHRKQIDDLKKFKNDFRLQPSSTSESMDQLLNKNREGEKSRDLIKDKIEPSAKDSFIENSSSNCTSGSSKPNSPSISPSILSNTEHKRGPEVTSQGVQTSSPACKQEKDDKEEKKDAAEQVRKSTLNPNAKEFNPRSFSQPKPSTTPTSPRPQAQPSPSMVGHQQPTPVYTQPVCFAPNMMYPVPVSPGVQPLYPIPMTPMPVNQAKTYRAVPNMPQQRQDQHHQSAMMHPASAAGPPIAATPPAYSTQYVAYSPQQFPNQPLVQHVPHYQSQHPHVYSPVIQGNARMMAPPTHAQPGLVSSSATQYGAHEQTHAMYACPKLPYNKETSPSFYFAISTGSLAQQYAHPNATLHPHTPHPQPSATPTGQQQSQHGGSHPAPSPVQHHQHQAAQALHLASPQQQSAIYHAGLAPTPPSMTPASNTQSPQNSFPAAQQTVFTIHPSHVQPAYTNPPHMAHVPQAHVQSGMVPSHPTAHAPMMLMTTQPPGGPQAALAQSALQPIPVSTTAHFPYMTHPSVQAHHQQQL

| Compound | Potency |
| --- | --- |
| CCc1cc2cc(C)ccc2nc1SCC(=O)NC1CCCC1 | inactive |
| COc1ccccc1CNC(=O)Cc1cc(O)nc(O)n1 | inactive |
| Cc1cc(NC(=O)CSc2cn(C)c3ccccc23)no1 | inactive |
| CNC(=O)COC(=O)/C=C/c1nc2ccccc2s1 | inactive |
| COc1cc(Cl)cc(/C=N/NC(N)=O)c1O | inactive |
| N#Cc1ccc(CN2CCN(C(=O)c3cc(Cl)c4c(c3)OCCO4)CC2)cc1 | inactive |
| COc1cccc(-c2nnc(NC(=O)c3ccc(Cl)s3)o2)c1 | 25.1 µM (active) |
| CCOc1cccc(/C=N/NC(=O)CC2C(=O)NN=C2C)c1O (stereo unspecified) | inactive |
| N#CC(Sc1ccccn1)c1ccc(Cl)cc1 (stereo unspecified) | inactive |
| CN(CCOc1ccc(Cl)cc1)C(=O)c1ccccc1SCC(=O)N1CCCC1 | inactive |
| NC(=O)c1sc2nc(-c3ccccc3)c3c(c2c1N)CCCC3 | inactive |
| Cc1ccc2[nH]c(SCC(=O)c3ccc(O)cc3O)nc2c1 | inactive |
| CN(Cc1ccccc1OCCO)CC1CCCN(CCc2ccc(Cl)cc2)C1 (stereo unspecified) | inactive |
| COc1ccc(/C=C2\SC(=S)N(NS(=O)(=O)c3ccccc3)C2=O)c(OC)c1 | 39.8 µM (active) |
| O=C1/C(=C/c2ccccc2Cl)SC(=S)N1CCCC(=O)N(CCO)c1ccccc1 | 31.6 µM (active) |
| CCCCN1C(=O)C(O)(CC(=O)c2ccc(C)cc2C)c2cc(Br)ccc21 (stereo unspecified) | 31.6 µM (active) |
| Oc1c(Br)cc(Cl)cc1/C=N/c1ccc(N2CCOCC2)cc1 | inactive |
| Clc1cccc(N2CCN(c3ncnc4c3nc3n4CCCCC3)CC2)c1 | 14.1 µM (active) |
| CN1CCN(S(=O)(=O)c2ccc(NC(=O)COc3ccccc3)cc2)CC1 | inactive |
| CC(C)(C)SCCNS(=O)(=O)c1ccc(C#N)cc1 | inactive |
| COc1ccccc1-n1c([S-])c(C(=O)Nc2ccccc2C(F)(F)F)[n+]2ccc(C(=O)NCCO)cc12 | inactive |
| COc1ccc(NC(=O)CN2CCN(CC(=O)Nc3ccc(OC)cc3)CC2)cc1 | inactive |

| Compound | Potency |
| --- | --- |
| CCOC(=O)c1cc2c(=O)n3ccccc3nc2n(CC2CCCO2)/c1=N\C(C)=O (stereo unspecified) | inactive |
| Cc1cc(N(CCO)CCO)ccc1C(c1ccc(N(CCO)CCO)cc1C)c1ccccc1Cl | 39.8 µM (active) |
| COc1ccc(OC)c2sc(N(CCN(C)C)C(=O)/C=C/c3cccs3)nc12 | 28.2 µM (active) |
| Cc1cccc(/C=N/NC(=O)c2cc(Br)ccc2O)n1 | inactive |
| O=C1/C(=C/Nn2cnnc2)c2ccccc2C(=O)N1c1ccccc1 | inactive |
| CCC/C(C#Cc1ccc(N(C)C)cc1)=C1/c2ccccc2C(=O)N1c1ccccc1 | inactive |
| Fc1cccc(Cc2c(-c3ccco3)nc3ccc(Br)cn23)c1 | 39.8 µM (active) |
| CCOc1cc(C2C3=C(CCCC3=O)N(CCC(=O)O)C3=C2C(=O)CCC3)ccc1OS(=O)(=O)c1ccc(C)cc1 | inactive |
| CC(=O)CCC(=O)OCC(=O)c1ccc(C(F)(F)F)cc1 | inactive |
| CC(=O)Nc1cccc(NC(=O)CSc2ncc(C(=O)Nc3ccccc3)c(=O)n2C)c1 | 39.8 µM (active) |
| Oc1ccc2nnc3c(Br)cnn3c2c1 | inactive |
| COc1ccc2c(c1)C(=O)N(c1ccc(C)cc1C)C(=O)C2 | 35.5 µM (active) |
| O=C(/C=C/c1cn(CC(O)CN2CCCCCC2)c2ccccc12)c1ccccc1 (stereo unspecified) | inactive |
| Cc1cccc(N=C(S)N=Nc2c(O)n(CN3CCOCC3)c3ccccc23)c1C | 6.31 µM (active) |
| COc1ccc2nc(-c3ccccc3)cc(C(=O)N3CCC3)c2c1 | inactive |
| Cc1ccc2nc3c(cc(C(N)=S)c(=N)n3CCCOC(C)C)c(=O)n2c1 | inactive |
| Cc1cc(C)c(C)c(S(=O)(=O)NCc2ccc(C(=O)N3CCN(C)CC3)cc2)c1C | inactive |
| CCCc1cc(O)nc(SCC(=O)Nc2ccc(C)c(S(=O)(=O)N3CCCCC3)c2)n1 | inactive |
| O=C(COC(=O)c1cncc(Br)c1)NCc1cccs1 | inactive |
| CCN(CC)C(=O)CSc1nc(-c2ccccc2)ccc1C#N | inactive |
| COc1ccccc1-c1ccc(SCc2cccc(F)c2)nn1 | inactive |
| Cc1ccccc1NC(=O)Nc1nnc(Cc2ccc([N+](=O)[O-])cc2)s1 | 11.2 µM (active) |

| Compound | Potency |
| --- | --- |
| COc1ccc(CC(=O)Nc2cc(C)ccn2)cc1OC | inactive |
| COc1cccc2sc(Nc3nnc(-c4ccc(F)cc4)o3)nc12 | 31.6 µM (active) |
| Cn1c(=O)c(/C=C/c2ccc(F)cc2)nc2ccccc21 | inactive |
| COc1ccccc1CCNC(=O)Cc1c(C)c2ccc(O)cc2oc1=O | inactive |
| Nc1c(C(=O)Nc2ccc(F)cc2)sc2nc(-c3ccco3)ccc12 | inactive |
| CCCSc1nc2c(c(=O)[nH]c(=O)n2C)n1Cc1ccccc1 | inactive |
| Cc1cc(NC(=O)Nc2ccc(OCc3ccccc3)cc2)n(C)n1 | inactive |
| Cc1ccc(-c2csc3ncnc(Sc4nnc(CN5CCCCCC5=O)o4)c23)cc1 | 39.8 µM (active) |
| CC(=O)N/N=C/c1cc(C(C)C)cc(/C=N/NC(C)=O)c1O | inactive |
| COC(=O)[C@]12CCCCC=C1N(CCC1=CCCCC1)C(=O)[C@H](CC(=O)N1CCN(C(=O)c3ccco3)CC1)C2 | 22.4 µM (active) |
| COCC(C)OC(=O)c1c(N)n(CCCN2CCOCC2)c2nc3ccccc3nc12 (stereo unspecified) | inactive |
| O=C(CCCN1C(=O)c2cccnc2C1=O)Nc1ccccc1F | inactive |
| O=C(OCCN1C(=O)c2cccc3c(N4CCOCC4)ccc(c23)C1=O)c1ccccc1Cl | inactive |
| Fc1ccccc1N1CC(c2ccccc2)C(c2cccs2)=N1 (stereo unspecified) | inactive |
| Cn1c(=O)c([N+](=O)[O-])c(-n2ccnc2)c2ccccc21 | 23.8 µM (active) |
| Nc1c(C(=O)Nc2ccc(Cl)cc2F)sc2nc(-c3cccs3)ccc12 | inactive |
| CC1=CC(c2ccccc2)n2nc(NC(=O)CCCC(=O)O)nc2N1 (stereo unspecified) | inactive |
| CC(C)(C)OC(=O)NCc1ccc(NC(=O)c2[nH]cnc2C(=O)N[C@@H](Cc2ccccc2)C(=O)OCc2ccccc2)cc1 | 35.5 µM (active) |
| O=c1[nH]c(=O)n(-c2cc(Br)c(O)c(Br)c2)cc1Br | inactive |
| CC(C)(C)c1cc(NC(=O)COC(=O)c2ccccc2)n(-c2ccccc2)n1 | inactive |
| CCN(CC(=O)NCc1cccs1)C(=O)c1ccccc1F | inactive |
| CCOc1ccc(CCNC(=O)c2cccc(NC3=NC4CS(=O)(=O)CC4S3)c2)cc1 (stereo unspecified) | inactive |
